Among all 290,000 compounds or so, about 400 (0.14%) were called active. For the sample, actives were picked, then their nearest neighbours and some compounds at random. A number with no mark means an inactive call. Cut-off read from the data, not from the text of the source: active = inhibition above about 12%; inactive = the rest.
What follows are compounds tested against Replicase polyprotein 1ab (Severe acute respiratory syndrome coronavirus) (UniProt P0C6X7) (assay: SARS-CoV 3CLpro protease inhibitors, primary screen, biochemical, quenched FRET (AID 1706)). Settings: recombinant SARS-CoV 3CLpro, quenched FRET peptide cleavage; at 6 µM; hits give high values.

Compound | inhibition
CCc1nnc(NC(=O)[C@@H](NC(=O)c2cccc(C)c2)C(C)C)s1 | 4.69%
COc1ccccc1N1CCN(C(=O)c2cc(=O)c3cc(C)ccc3o2)CC1 | -1.99%
CCc1ccc(-n2c(SCc3cc(=O)n4cc(Br)ccc4n3)nc3[nH]ncc3c2=O)cc1 | 0.2%
CC(C)NC(=O)COCc1cc(-c2ccc3c(c2)OCO3)on1 | 3.95%
COc1ccc(Cl)cc1NS(=O)(=O)c1cccc(C(=O)NCC2CCCO2)c1 (configuration not stated) | -1.42%
CCOc1ccc(-c2n[nH]c(C)c2-c2ccccn2)c(O)c1 | 3.95%
O=C(NCCc1ccccc1Cl)C1CCC(=O)N(CCCc2ccccc2)C1 (configuration not stated) | 0%
COc1ccc(NC(=O)CSc2nncc(=O)n2N)cc1OC | -1.55%
Cc1ccnc(NS(=O)(=O)c2ccc(NC(=O)c3oc4ccccc4c3C)cc2)n1 | -4.86%
COc1ccc(C(CCN(Cc2ccc(OC)c(OC)c2)C(=O)CCl)c2ccccc2)cc1 (configuration not stated) | 34.5% (active)
CN1C(CC(=O)Nc2ccc(Br)cc2)c2ccccc2CC1(C)C (configuration not stated) | 0.03%
COc1ccc(/C=C(\C#N)c2c[nH]c3ccccc23)cc1 | 14.6% (active)
CC(=O)Nc1ccc(NC(=O)C2CCCN2S(=O)(=O)c2cccc(C(F)(F)F)c2)cc1 (configuration not stated) | -4.86%
CC(=O)c1c(C)n(C(C)C)c2ccc(O)cc12 | -1.9%
CCC(=O)c1cn(CCOc2ccccc2OC)c2ccccc12 | 1.13%
COc1ccc(NC(=O)c2ccccc2[N+](=O)[O-])cc1OC | 3.06%
COc1ccccc1CNC(=O)C1CCN(S(=O)(=O)c2ccc3c(c2)OCCO3)CC1 | 0.14%
O=C(COc1ccc(S(=O)(=O)Nc2cccc(C(F)(F)F)c2)cc1)N1CCOCC1 | -1.24%
Cc1c(C(=O)NCC(c2ccco2)N2CCCC2)oc2ccc(Cl)cc12 (configuration not stated) | -1.9%
CC(=O)c1cc(-c2ccccc2)[nH]c1N1CCCC1 | 57.1% (active)
COc1cccc(CC2(CO)CCCN(Cc3ccc(OC(F)F)cc3)C2)c1 (configuration not stated) | -5.59%
COc1ccc(C)cc1N(CC(=O)NC(C)c1ccccc1)S(C)(=O)=O (configuration not stated) | -1.09%

Compound | inhibition
Cc1ccc2cccc(OCCCOc3ccccc3CO)c2n1 | -3.15%
CC(=O)N1CCSc2ccc(S(=O)(=O)N3CCC(C)CC3)cc21 | 0.66%
O=C(NCCCn1ccnc1)c1cc2c(s1)CCCC2 | -1.18%
Cc1cccc2c1N(CCOc1ccccc1)C(=O)C2=O | 17.8% (active)
CCOC(=O)C1CCCN(CCSc2ccc(C)cc2)C1 (configuration not stated) | -2.08%
Cc1ccc(OCC(=O)Nc2cccc3c2CCCC3)cc1C | -0.37%
COc1ccc(C(CNC(=O)c2cc3c(s2)CCCC3)N2CCOCC2)cc1 (configuration not stated) | 0.58%
Cc1ccc(C(=O)NCCN2CCOCC2)cc1C | 13.4% (active)
CN(C(=O)CCNC(=O)Cn1ccc2ccccc2c1=O)c1ccc(Br)cc1 | 1.62%
CCCCNC(=O)N(O)C1N(/N=C/c2ccc(N(C)C)cc2)C(=S)SC1(C)C (configuration not stated) | 77.3% (active)
CCOc1ccc(OCCSc2nc3ccccc3n2CC(=O)O)cc1 | 1.7%
O=C(O)/C=C/c1cn(Cc2ccccc2)nc1-c1cccs1 | 3.03%
O=C1CCC(=O)N(c2ccccc2)N1 | 2.8%
CCNS(=O)(=O)c1ccc(CCC(=O)N2CCN(c3cc(Cl)ccc3C)CC2)cc1 | 0.81%
Cc1cccc2c1N(CC(=O)OC(C)C)C(=O)C2=O | 4.13%
O=C(NCCCN1CCCCC1)C1CC(=O)N(CCc2ccccc2)C1 (configuration not stated) | -1.63%
CCOC(=O)c1cc(C(=O)Nc2ccc(S(=O)(=O)Nc3ccc(OC)cc3)cc2)nn1C | -1.42%
Oc1ccc2ccc3cccc[n+]3c2c1 | 3.63%
CC(=O)c1ccc(S(=O)(=O)N2CCC(Oc3ccc(-n4cnnn4)cc3)CC2)cc1 | -1.99%
O=C(Nc1ccc(Cl)c(Cl)c1)c1ccccc1NC(=O)C1CC=CCC1C(=O)O (configuration not stated) | 4.04%
N#Cc1ncc(C(F)(F)F)cc1Oc1cccnc1 | 4%
COc1ccc(NC(=O)C2C3C=CC(C3)C2C(=O)NCc2ccccn2)c(OC)c1 (configuration not stated) | 0.98%

Compound | inhibition
C=C(C)COc1ccc(-c2n[nH]c(C)c2-c2ccccc2)c(O)c1 | 14.1% (active)
Cc1nn2c(=O)cc(COC(=O)c3ccc(NC(=O)C(C)(C)C)cc3)nc2s1 | -0.62%
Cc1cc(-c2ccc(S(=O)(=O)N3CCN(c4cccc(C(F)(F)F)c4)CC3)s2)on1 | 10.1%
Cc1cccc([C@@H]2[C@@H]3C(=O)N(Cc4ccccc4)C(=O)[C@@H]3[C@]3(C)C(=O)N(c4ccc(Br)cc4)C(=O)N23)c1 | -2.23%
CS(=O)(=O)N(CC(=O)N1CCOCC1)c1cccc(Cl)c1Cl | 10.7%
O=C(Cc1ccccc1F)NC1CCSc2ccccc21 (configuration not stated) | -4.7%
COc1ccc(C(C(=O)NCC2CCCO2)N(C(=O)Cn2nnc3ccccc32)c2ccc(NC(C)=O)cc2)cc1OC (configuration not stated) | 11.5%
COCC1CCN(C(=O)c2ccc3oc(Cc4ccccc4)nc3c2)C1 (configuration not stated) | 1.1%
O=C(Cc1ccc(Br)cc1)NCCN1CCOCC1 | -3.15%
CCn1c(/C=C/Nc2ccccc2)[n+](CC)c2ccc(C(=O)OCC(F)(F)F)cc21 | -5.62%
CCC(C)(C)NC(=O)C(c1ccc(O)cc1)N(C(=O)Cn1nnc2ccccc21)c1ccc(NC(C)=O)cc1 (configuration not stated) | 27.5% (active)
Cc1coc2c1c(C)cc1oc(=O)c(CC(=O)NCC(=O)N[C@H](C(=O)O)C(C)C)c(C)c12 | 2.83%
O=Cc1cn(Cc2ccccc2)nc1-c1cccnc1 | 39.5% (active)
COc1ccc(CN(C)C(=O)CC(c2ccccc2)c2ccccc2)cc1 | 4.64%
COc1ccc(-c2nn(-c3ccccc3)cc2/C=C\C(=O)Nc2ccc(C(=O)O)cc2)cc1 | 7.15%
O=C(COC(=O)CCCNC(=O)c1ccc(Cl)cc1)Nc1cc(Cl)ccc1Cl | -4.18%
COc1ccc(C(=O)NCCSc2ccccc2C)cc1 | 6.37%
CC(C)(C)C1CCC(C(=O)NCC(c2cccs2)N2CCOCC2)CC1 (configuration not stated) | 4.8%
COc1ccc(C(=O)NCCCN2CCOCC2)cc1Br | 0.44%
COc1cccc(CN(C)CC(O)COC(c2ccccc2)c2ccccc2C)c1 (configuration not stated) | -1.74%
Cc1ccc(CS(=O)Cc2ccc(C(=O)N3CCOCC3)o2)cc1 (configuration not stated) | -1.35%
COc1cc2c(cc1OC)CN(C(=O)c1cc(=O)c3ccccc3o1)CC2 | -3.13%

Compound | inhibition
COc1cccc(C(=O)NC(=O)Nc2nc(C)cc(C(F)(F)F)n2)c1 | -0.93%
CCCCNC(=O)N(O)C1N(/N=C/c2ccccc2O)C(=S)SC1(C)C (configuration not stated) | 4.34%
COc1ccc(N2CC(C(=O)NCCS(=O)(=O)N3CCN(c4ccccc4)CC3)CC2=O)cc1 (configuration not stated) | 0.28%
COc1cc(NS(=O)(=O)c2ccc(NC(=S)NC(=O)c3ccc(Br)cc3)cc2)ncn1 | -2.77%
O=C(NCc1ccccc1)c1ccc(S(=O)(=O)Nc2cccc(C(F)(F)F)c2)cc1 | 17.3% (active)
O=C(Nc1cccc(NC(=O)c2ccccc2[N+](=O)[O-])c1)c1ccccc1Cl | 0.79%
Clc1ccc(Cc2nn3c(-c4ccncc4)nnc3s2)cc1 | 2.77%
Cc1noc(NS(=O)(=O)c2ccc(NC(=O)c3oc4ccc(F)cc4c3C)cc2)c1C | 9.19%
CCN1CCN(C(=O)C2CCCN(S(=O)(=O)c3ccc(OC)c(OC)c3)C2)CC1 (configuration not stated) | -7.47%
O=C(NCCCN1CCCCC1)C1CCCN(c2ncnc3c2nc2n3CCCCC2)C1 (configuration not stated) | 1.81%
CC(C)C[C@@H](CO)N1CCN(Cc2ccc(O)cc2)CCC1=O | -3.5%
COc1ccc(CCNC(=O)/C(C#N)=C2\N=C(NC(=O)c3cccs3)c3ccccc32)cc1 | 1.64%
CCSCc1nc(N)nc(NCCc2ccccc2)n1 | 1.32%
Cc1ccc(S(=O)(=O)N(CC(=O)NCc2ccco2)c2ccccc2C)cc1 | -1.63%
CC(C)(C)c1ccccc1NC(=O)CN1C(=O)NC2(CCCC2)C1=O | 0.18%
COc1cccc(Cn2cc(/C=N/NC(=O)c3cc(O)cc(O)c3)c3ccccc32)c1 | 6.16%
O=C(NC1CCC(O)CC1)c1ccccc1OCc1ccc(F)cc1 (configuration not stated) | 0.54%
COc1cc(C(=O)NCCOC(=O)c2cccc(N(C)C)c2)cc(OC)c1OC | 0.81%
CCc1nonc1NC(=O)c1oc2ccc(Cl)cc2c1C | -1.85%
O=C1c2ccccc2C(=O)N1CCOc1ccc(F)cc1 | -2.34%
Cc1ccc(CNC(=O)CCNC(=O)Cn2ccc3ccccc3c2=O)cc1 | 3.36%

Reference: PubChem BioAssay AID1706 (The Scripps Research Institute Molecular Screening Center, 2009)
